Assay results published in PubChem BioAssay (EPA / NIEHS).
Results filed as inconclusive are left out. Active and inactive are the calls of the source. How the source made its calls, unless noted: active means hit-call score of the fitted dose curve at least 0.9, where 1 is the maximum; inconclusive means response in the unintended direction; inactive means score below 0.9.

Key:
[1] = target: PGR (gene 5241) (UniProt P06401); assay: TOX21_PR_LUC_Followup_Antagonist: Tox21 HEK293 Progesterone Receptor (PR) Antagonism Luciferase Follow-Up Assay (AID 2283938);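 further: curve fitted upward as signal gain over DMSO baseline despite antagonist label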
Outline: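 Cells are grown 5 days in charcoal-stripped-FBS assay medium, plated, left 5 h, then dosed with compound and incubated 16 h. ONE-Glo reagent is added and luminescence read after 30 min.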

[2] = target: Thyroid hormone receptor alpha (Rattus norvegicus) + Thyroid hormone receptor beta (Rattus norvegicus) (UniProt P18113+P63059); assay: TOX21_TR_LUC_GH3_Agonist_Followup: Tox21 GH3 Thyroid Hormone Receptor Agonism Luciferase Follow-Up Assay (AID 2283939)
Protocol: TOX21_TR_LUC_GH3_Agonist_Followup is a secondary assay for specificity for the TOX21_TR_LUC_GH3_Agonist assay. TOX21_TR_LUC_GH3_Agonist_Followup is a cell-based, single-readout assay that uses GH3, a rat pituitary gland cell line, with measurements taken at 28 hours after chemical dosing in a 1536-well plate.TOX21_TR_LUC_GH3_Agonist_Followup is one of one assay component(s) measured or calculated from the TOX21_TR_LUC_GH3_Agonist_Followup assay. It is designed to make measurements of luciferase induction, a form of inducible reporter, as detected with bioluminescence signals by […] technology.Data from the assay component TOX21_TR_LUC_GH3_Agonist_Followup was analyzed into 1 assay endpoint. This assay endpoint, TOX21_TR_LUC_GH3_Agonist_Followup, was analyzed in the positive analysis fitting direction relative to DMSO as the negative control and baseline of activity. Using a type of inducible reporter, gain-of-signal activity can be used to understand changes in the reporter gene as they relate to the gene THRA and THRB in the GH3 cell line using a luciferase reporter. Furthermore, this assay endpoint can be referred to as a primary readout, because the performed assay has only produced 1 assay endpoint. This assay endpoint is designated followup because it was a confirmatory screen following the primary qHTS assay. […]

[3] = target: THRA (gene 7067) (UniProt P10827); assay: TOX21_TRA_COA_Agonist_Followup_ratio: Tox21 Thyroid Hormone Receptor alpha Agonism through Coactivator Recruitment Follow-Up Assay, Ratio (AID 2283948; active means hit-call score of the fitted dose curve at least 0.9, where 1 is the maximum; inactive means score below 0.9)
Outline: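 Follow-up specificity assay in which TRα ligand-binding domain, expressed as a GST fusion, recruits a fluorescein-labelled SRC-2 peptide. Energy transfer from a terbium anti-GST antibody gives the acceptor/donor ratio, fitted upward relative to DMSO.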

[4] = target: THRB (gene 7068) (UniProt P10828); assay: TOX21_TRB_BLA_Agonist_Followup_ratio: Tox21 Thyroid Hormone Receptor beta Agonism Beta-lactamase (BLA) Follow-Up Assay, Ratio (AID 2283954)
Outline: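 Agonist mode: compounds (11-point, triplicate) incubated 18 h with HEK293T cells carrying GAL4-DBD/human TRβ-LBD and UAS-β-lactamase. Blue/green (460/530 nm) FRET ratio read after 2 h CCF4-AM loading; CellTiter-Glo viability run in the same plates.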

[5] = target: THRB (gene 7068) (UniProt P10828); assay: TOX21_TRB_COA_Agonist_Followup_ratio: Tox21 Thyroid Hormone Receptor beta Agonism through Coactivator Recruitment Follow-Up Assay, Ratio (AID 2283963; active means hit-call score of the fitted dose curve at least 0.9, where 1 is the maximum; inactive means score below 0.9)
Description: TOX21_TRb_COA_Agonist_Followup is a secondary assay for specificity for the TOX21_TR_GH3_LUC_Agonist assay. The LanthaScreen TR-FRET TR coactivator assay kits were used to determine TR activity in a cell-free functional assay. A time-resolved fluorescence resonance energy transfer (TR-FRET) signal was indicative of coactivator (SRC-2) recruitment.TOX21_TRB_COA_Agonist_Followup_ratio is assay component calculated in the TOX21_TRB_COA_Agonist_Followup assay. The TR-FRET ratio of acceptor emission (ch2) to donor emission (ch1) is indicative of the resonance energy transfer to the fluorescein tag on the coactivator peptide following recruitment to the receptor.Data from the assay component TOX21_TRB_COA_Antagonist_Followup_ratio was analyzed into 1 assay endpoint. This assay endpoint, TOX21_TRB_COA_Antagonist_Followup_ratio, was analyzed in the positive analysis fitting direction relative to DMSO as the negative control and baseline of activity. Using a type of inducible reporter, gain-of-signal activity can be used to understand changes in the reporter gene as they relate to the gene THRB. Furthermore, this assay endpoint can be referred to as a primary readout, because this assay has produced multiple assay endpoints and this ratio serves a reporter gene function to understand target activity. […]

[6] = TOX21_PR_LUC_Followup_Antagonist_viability: Viability Assessment in the Tox21 HEK293 Progesterone Receptor (PR) Antagonism Luciferase Follow-Up Assay (AID 2283940)
Outline: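 Read-out: CellTiter-Glo ATP luminescence, loss of signal taken as reduced viability. Cells: HEK293-PR-A-luc, 3,000/well, 5 h settling, then 16 h compound exposure at 37C, 0% CO2.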

[7] = target: THRA (gene 7067) (UniProt P10827); assay: TOX21_TRA_COA_Antagonist_Followup_ratio: Tox21 Thyroid Hormone Receptor alpha Antagonism through Coactivator Recruitment Follow-Up Assay, Ratio (AID 2283953)
Outline: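 We measured antagonism of T3-type coactivator recruitment using a TR-FRET ratio (emission 520 and 495 nm) between a Tb-labelled anti-GST antibody on TRα LBD (2.5 nM) and SRC-2 peptide (200 nM). Activity was scaled between DMSO and T3 wells.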

[8] = target: THRB (gene 7068) (UniProt P10828); assay: TOX21_TRB_BLA_Antagonist_Followup_ratio: Tox21 Thyroid Hormone Receptor beta Antagonism Beta-lactamase (BLA) Follow-Up Assay, Ratio (AID 2283958)
Outline: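 Read-out: blue/green (460:530 nm) ratio of cleaved to uncleaved CCF4-AM after 2 h at room temperature, fitted against DMSO baseline. HEK293T UAS-bla cells carrying GAL4-human TRβ LBD were exposed 18 h, 37C/5% CO2.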

[9] = TOX21_TRB_BLA_Antagonist_Followup_viability: Viability Assessment in the Tox21 Thyroid Hormone Receptor beta Antagonism Beta-lactamase (BLA) Follow-Up Assay (AID 2283961)
Outline: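 TRβ-bla HEK293T (human TRβ LBD fused to GAL4 DBD), 3,000 cells/well, 2% charcoal-stripped FBS, phenol red-free medium; 18 h compound exposure, 37C; CellTiter-Glo 30 min RT; luminescence, loss-of-signal readout.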

[10] = target: THRB (gene 7068) (UniProt P10828); assay: TOX21_TRB_COA_Antagonist_Followup_ratio: Tox21 Thyroid Hormone Receptor beta Antagonism through Coactivator Recruitment Follow-Up Assay, Ratio (AID 2283967)
Outline: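 Coactivator recruitment to the GST-tagged TRb ligand-binding domain (5.0 nM) was read as the 520/495 nm TR-FRET ratio, using 200 nM fluorescein SRC-2 peptide and 2 nM terbium anti-GST. Scaled between DMSO and T3 wells; loss of signal fitted.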

Sequence of THRB (gene 7068) (P10828 whole entry, looked up, the tested form may be a part): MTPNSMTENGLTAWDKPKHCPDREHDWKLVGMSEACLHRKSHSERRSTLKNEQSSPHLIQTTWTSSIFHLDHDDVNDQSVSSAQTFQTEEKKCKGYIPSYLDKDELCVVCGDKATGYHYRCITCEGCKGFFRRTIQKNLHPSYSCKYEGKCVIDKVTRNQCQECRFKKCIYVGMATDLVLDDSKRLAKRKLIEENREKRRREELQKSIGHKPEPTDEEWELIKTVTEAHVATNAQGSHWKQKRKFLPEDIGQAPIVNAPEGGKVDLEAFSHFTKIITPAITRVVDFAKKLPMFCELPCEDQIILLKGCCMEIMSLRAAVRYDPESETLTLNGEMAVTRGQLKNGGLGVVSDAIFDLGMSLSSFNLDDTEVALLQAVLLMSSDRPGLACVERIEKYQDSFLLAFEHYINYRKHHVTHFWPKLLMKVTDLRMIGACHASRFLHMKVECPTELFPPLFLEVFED
Sequence of THRA (gene 7067) (P10827 whole entry, looked up, the tested form may be a part): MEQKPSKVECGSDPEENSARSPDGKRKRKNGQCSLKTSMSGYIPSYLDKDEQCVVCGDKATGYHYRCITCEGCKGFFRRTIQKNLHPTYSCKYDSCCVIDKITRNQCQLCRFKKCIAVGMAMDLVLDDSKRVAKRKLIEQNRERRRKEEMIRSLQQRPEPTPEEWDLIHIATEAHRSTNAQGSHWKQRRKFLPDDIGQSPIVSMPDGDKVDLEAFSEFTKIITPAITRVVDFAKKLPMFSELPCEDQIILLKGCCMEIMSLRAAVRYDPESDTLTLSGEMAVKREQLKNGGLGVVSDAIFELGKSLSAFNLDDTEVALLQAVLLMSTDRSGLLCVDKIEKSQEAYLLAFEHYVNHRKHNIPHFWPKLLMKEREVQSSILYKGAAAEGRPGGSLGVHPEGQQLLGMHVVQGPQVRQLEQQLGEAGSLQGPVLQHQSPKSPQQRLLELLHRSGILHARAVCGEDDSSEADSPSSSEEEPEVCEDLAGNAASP
Sequence of Thyroid hormone receptor alpha (Rattus norvegicus) + Thyroid hormone receptor beta (Rattus norvegicus) (P63059 whole entry, looked up): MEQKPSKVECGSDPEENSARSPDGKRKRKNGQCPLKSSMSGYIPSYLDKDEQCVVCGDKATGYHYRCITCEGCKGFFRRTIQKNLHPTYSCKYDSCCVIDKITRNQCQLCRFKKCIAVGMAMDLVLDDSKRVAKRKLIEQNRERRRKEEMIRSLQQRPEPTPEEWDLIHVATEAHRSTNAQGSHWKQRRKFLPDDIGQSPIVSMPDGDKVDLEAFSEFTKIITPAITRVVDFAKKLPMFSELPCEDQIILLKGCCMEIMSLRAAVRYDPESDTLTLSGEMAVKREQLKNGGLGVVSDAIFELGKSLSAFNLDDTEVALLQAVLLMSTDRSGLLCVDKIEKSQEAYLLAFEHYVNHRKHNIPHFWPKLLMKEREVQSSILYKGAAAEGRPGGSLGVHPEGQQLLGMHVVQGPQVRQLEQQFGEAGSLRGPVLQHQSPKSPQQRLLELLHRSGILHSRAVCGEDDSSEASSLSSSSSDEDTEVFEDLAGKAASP
Sequence of Thyroid hormone receptor alpha (Rattus norvegicus) + Thyroid hormone receptor beta (Rattus norvegicus) (P18113 whole entry, looked up): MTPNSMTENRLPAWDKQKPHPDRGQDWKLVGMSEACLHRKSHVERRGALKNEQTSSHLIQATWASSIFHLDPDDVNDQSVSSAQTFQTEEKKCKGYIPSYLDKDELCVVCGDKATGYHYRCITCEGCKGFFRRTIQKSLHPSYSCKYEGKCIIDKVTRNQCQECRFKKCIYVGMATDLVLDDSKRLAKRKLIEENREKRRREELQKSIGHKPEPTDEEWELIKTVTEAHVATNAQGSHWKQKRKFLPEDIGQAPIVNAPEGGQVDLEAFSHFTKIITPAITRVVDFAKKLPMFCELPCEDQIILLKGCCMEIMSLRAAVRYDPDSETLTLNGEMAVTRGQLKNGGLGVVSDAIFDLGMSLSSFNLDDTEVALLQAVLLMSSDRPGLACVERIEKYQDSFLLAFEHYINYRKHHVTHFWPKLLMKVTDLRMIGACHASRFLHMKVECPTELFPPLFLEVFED
Sequence of PGR (gene 5241) (P06401 whole entry, looked up): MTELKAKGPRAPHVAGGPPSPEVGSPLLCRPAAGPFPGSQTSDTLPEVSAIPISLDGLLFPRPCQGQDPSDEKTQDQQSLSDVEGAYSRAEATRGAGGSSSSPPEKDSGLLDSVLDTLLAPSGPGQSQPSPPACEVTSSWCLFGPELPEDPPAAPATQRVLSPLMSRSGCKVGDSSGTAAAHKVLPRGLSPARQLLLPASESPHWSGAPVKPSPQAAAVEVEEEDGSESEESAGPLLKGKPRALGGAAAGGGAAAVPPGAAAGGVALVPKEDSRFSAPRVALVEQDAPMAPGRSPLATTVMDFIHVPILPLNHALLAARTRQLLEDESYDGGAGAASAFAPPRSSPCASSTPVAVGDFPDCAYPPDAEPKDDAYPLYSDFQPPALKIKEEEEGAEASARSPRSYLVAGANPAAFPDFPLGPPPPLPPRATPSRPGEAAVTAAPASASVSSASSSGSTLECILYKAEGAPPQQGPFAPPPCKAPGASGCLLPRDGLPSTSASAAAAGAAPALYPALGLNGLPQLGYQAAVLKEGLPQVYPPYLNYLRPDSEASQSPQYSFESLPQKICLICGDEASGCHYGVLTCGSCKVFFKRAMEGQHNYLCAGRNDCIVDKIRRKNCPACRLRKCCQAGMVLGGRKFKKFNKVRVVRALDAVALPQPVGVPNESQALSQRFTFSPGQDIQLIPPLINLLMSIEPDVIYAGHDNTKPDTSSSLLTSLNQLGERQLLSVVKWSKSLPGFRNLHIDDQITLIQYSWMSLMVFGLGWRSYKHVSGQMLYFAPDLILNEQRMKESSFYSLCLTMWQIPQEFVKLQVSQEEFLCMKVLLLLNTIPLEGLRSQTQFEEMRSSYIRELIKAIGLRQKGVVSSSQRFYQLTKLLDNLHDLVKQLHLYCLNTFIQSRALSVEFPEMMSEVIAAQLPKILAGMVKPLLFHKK

Question: For `CC[C@H](c1ccc(O)cc1)[C@@H](CC)c1ccc(O)cc1`, which AC50 [1] is on record?
Answer: Its AC50 is 16200 nM (active).

Question: With `O=C(O)Cc1cc(I)c(Oc2cc(I)c(O)c(I)c2)c(I)c1` as the compound, how does the AC50 [2] read?
Answer: Its AC50 is 6.68 nM (active).

Question: What about the AC50 [3] of the same compound?
Answer: The AC50 was 276 nM (active).

Question: What about the AC50 [4] of the same compound?
Answer: Its AC50 is 24.2 nM (active).

Question: And the AC50 [5]?
Answer: Its AC50 is 246 nM (active).

Question: For `C[C@@H]1C[C@H]2[C@@H]3CCC4=CC(=O)C=C[C@]4(C)[C@@]3(F)[C@@H](O)C[C@]2(C)[C@@]1(O)C(=O)COP(=O)(O)O`, which outcome [6] is on record?
Answer: The outcome was “inactive”.

Question: Which results are given for `CC(C)(C)c1cc(C(C)(C)C)c(O)c(C(C)(C)C)c1`?
Answer: outcome [2]: inactive; outcome [3]: inactive; outcome [4]: inactive; outcome [5]: inactive

Question: With `C#C[C@]1(O)CC[C@H]2[C@@H]3CCC4=CC(=O)CC[C@@H]4[C@H]3CC[C@@]21C` as the compound, how does the outcome [7] read?
Answer: Its outcome is “inactive”.

Question: And the outcome [8]?
Answer: Its outcome is “inactive”.

Question: What about the outcome [9] of the same compound?
Answer: The outcome was “inactive”.

Question: And the outcome [10]?
Answer: Its outcome is “inactive”.
